From PubChem
TLR4-MyD88 BLA: inhibitors of human TLR4-MyD88 binding; O00206+Q99836; inhibition, % at 8.4 µM; HeLa CL3-4 TLR4/MyD88 BLA complementation, FRET ratio; 0.18% of 200,000 active; AID 861; in the data active means inhibition above about 25%;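 further: 0% = vehicle and 100% = reference inhibitor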
m5-HT2A agonist: mouse HTR2A agonism via beta-arrestin recruitment; CHO-K1 mHTR2A beta-arrestin complementation, luminescence; percent of 30 µM serotonin response; AID 624169; 0.66% of 360,000 active; P35363; activation, % at 7.6 µM;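 active means activation above a run cutoff, the mean activation of all tested compounds plus 3 SD, cut at about 14% in these data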;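 further: 0% = plate median of compound wells and 100% = 30 µM serotonin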
Rtt109 Vps75: blocks Candida albicans Rtt109/Vps75 acetyltransferase activity | Q5AAJ8 | purified Rtt109/Vps75, ThioGlo CoA-SH fluorescence, 4 h | inhibition, % at 34.9 µM | 0.16% of 330,000 active | AID 540336;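 active means inhibition of at least 50% in every replicate; inconclusive means best replicate reaches 50% inhibition but some replicates fall short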
Target sequence (Q5AAJ8 whole entry, looked up): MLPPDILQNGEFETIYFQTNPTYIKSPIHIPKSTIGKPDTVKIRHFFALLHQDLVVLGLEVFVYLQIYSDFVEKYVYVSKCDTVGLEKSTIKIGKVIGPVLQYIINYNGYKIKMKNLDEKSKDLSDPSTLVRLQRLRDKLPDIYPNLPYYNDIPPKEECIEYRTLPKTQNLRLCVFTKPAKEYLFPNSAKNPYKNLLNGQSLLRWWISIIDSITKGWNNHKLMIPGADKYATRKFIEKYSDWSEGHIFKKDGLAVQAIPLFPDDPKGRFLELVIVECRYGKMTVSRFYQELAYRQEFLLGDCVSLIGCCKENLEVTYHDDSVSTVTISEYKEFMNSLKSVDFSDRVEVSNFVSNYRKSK
NOD2-RIPK2 inh: blocks binding of human NOD2 to RIPK2 | O43353 | CHO BLA complementation NOD2-RIPK2, CCF4 ratio | inhibition, % at 4.98 µM | 0.38% of 360,000 active; in the data active means inhibition above about 21%;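 further: 0% = vehicle only and 100% = reference blocker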
TLR9-MyD88 inh: inhibitors of human TLR9-MyD88 binding; 0.21% of 340,000 active; inhibition, % at 4.98 µM; CHO BLA complementation TLR9-MyD88, CCF4 FRET ratio; Q9NR96+Q99836; AID 504734;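 active means inhibition above the mean over all tested compounds plus 3 SD, cut at about 21% in these data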;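 further: 0% = DMSO only wells and 100% = clavulanate BLA inhibitor control wells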
LANA-H2B inh: blocks KSHV LANA binding to histone H2A/H2B. cell-free LANA-H2A/H2B peptide, fluorescence polarization. Q9QR71. inhibition, % (no concentration beside the values). 0.6% of 320,000 active. AID 2629; in the data active means inhibition mostly above about 10%, no sharp cut-off; inactive means mostly below about 6.7%
NOD2 RIPK2 conf: confirmation of human NOD2-RIPK2 interaction inhibitors | shares compounds with NOD2-RIPK2 inh | CHO cells, NOD2-RIPK2 BLA complementation, CCF4 FRET | inhibition, % at 4.98 µM | 70% of 1,200 active | AID 624370;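 active means mean inhibition across replicates above a set limit taken from the earlier primary screen, cut at about 21% in these data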;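 further: 0% = DMSO-only wells and the high end = clavulanate BLA-blocked wells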
NOD2 BLA counter: NOD2-RIPK2 counterscreen BLA reporter activity | shares compounds with NOD2-RIPK2 inh | CHO BLA reporter, CCF4 FRET ratio | inhibition, % at 4.98 µM | 57% of 1,200 active | AID 624371;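 active means mean inhibition above the low-control mean inhibition plus three low-control SD, cut at about 11% in these data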;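 further: 0% = DMSO only wells and 100% = clavulanate high control wells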
An asterisk follows results filed as active; i = inactive; ? = inconclusive; / = not tested or not shown. A selection: hits, their analogues and other compounds. The true share with any hit is near 1.8%.

SMILES	TLR4-MyD88 BLA	m5-HT2A agonist	Rtt109 Vps75	NOD2-RIPK2 inh	TLR9-MyD88 inh	LANA-H2B inh	NOD2 RIPK2 conf	NOD2 BLA counter
COc1ccccc1-c1nnc(Nc2nc3c(OC)cccc3s2)o1	14.7	-0.9	-1.9	25.9*	18.4	-0.7	18.6	3.1
O=C(c1cccc(N2C(=O)c3ccccc3C2=O)c1)N1CCCCCC1	4.4	-3.4	2.6	-0.1	-6.6	3.5	/	/
O=C(CSc1ccccc1)Nc1cccc(S(=O)(=O)N2CCCC2)c1	4.9	2.3	-1.3	-0.2	-1.7	0.3	/	/
COc1cccc(NC(=O)N2CCN(c3cccc(C)c3)C(C)C2)c1 (stereo unspecified)	-1.5	4.2	2.8	-6.6	3.7	0.9	/	/
CCCCCOC(=O)CSc1n[nH]c(=O)[nH]c1=O	4.3	0.7	-4.4	5.3	3.0	-4.0	/	/
O=C(C1=C(O)C(=O)N(CC2CCCO2)C1c1ccccc1)c1ccco1 (stereo unspecified)	/	7.6	2.3	-11.8	-7.7	-1.5	/	/
N#CC1=C(N)Oc2cc(N)ccc2C1c1ccccc1Cl (stereo unspecified)	/	3.3	-1.2	27.6*	-4.0	1.7	-1.6	-1.0
COC(=O)CCNC(=O)c1ccc2nc(Cc3ccc(OC)c(OC)c3)oc2c1	/	-5.4	-1.0	21.5*	9.2	-1.0	-2.9	0.3
COc1cccc(N2CCN(c3ncnc4c3[nH]c3ccc(F)cc34)CC2C)c1 (stereo unspecified)	6.0	31.9*	-0.5	28.3*	2.8	-12.7	14.7	-0.5
O=C1NC[C@@H](CCCCN2C[C@H](Cc3ccc(O)cc3)N(Cc3ccccc3)C(=O)C2=O)N(CCC2CCCCC2)C1=O	/	-0.9	/	-10.9	/	/	/	/
C#CCOCCOCCOCCNc1nc(N2CCN(C(=O)C([C@@H](C)O)n3cc([C@@H](N)CCCCN)nn3)CC2)nc(N2CCN(C(=O)[C@H](CO)n3cc([C@@H](N)C(C)C)nn3)CC2)n1 (stereo partly specified)	/	-1.8	-2.3	7.3	-8.3	-8.3	/	/
Cc1ccc(S(=O)(=O)N(C)c2c(C)ccc(S(=O)(=O)N3CCN(C)CC3)c2C)cc1	-0.9	-1.2	0.3	-2.3	-5.3	8.3	/	/
CC(=O)Nc1ccc(-c2ccnc3c2CC(C)(C(=O)Nc2ccc(Cl)cc2)O3)cc1 (stereo unspecified)	/	0.2	/	21.0*	/	/	10.3	0.0
Nc1nc2ncccn2c1-c1ccc(C(F)(F)F)cc1	/	-1.4	/	25.4*	/	/	27.7*	34.5*
CC(COc1ccccc1Cc1ccccc1)N1CCCCC1 (stereo unspecified)	/	/	/	/	/	-7.5	/	/
O=C(/C=C/c1cc(Br)ccc1O)c1ccco1	/	-4.6	-0.7	21.0*	3.2	-1.2	12.8	-5.6
Cc1c(Br)c(C(=O)NNC(=O)c2ccc(C(C)(C)C)cc2)nn1C	/	0.6	1.9	4.8	3.2	2.6	/	/
CC(=O)c1ccc(OCCCC(=O)Nc2ccc(C)c(S(=O)(=O)N3CCCCC3)c2)cc1	/	-3.8	2.5	36.3*	-8.1	/	-7.1	-6.7
Cc1c(C(=O)Nc2ccccc2)c2ccc(C(F)(F)F)cc2n1O	/	3.7	/	34.2*	/	1.8	28.3*	10.0
Cc1ccc(NC(=O)C(OC(=O)c2ccc(O)cc2)c2ccccc2)cc1Cl (stereo unspecified)	-15.3	3.7	-2.2	34.9*	-6.0	0.9	-9.9	-3.1
O=C(CSc1nnc(CNC(=O)c2c(F)cccc2Cl)o1)Nc1ccccc1	6.3	6.5	-2.4	-2.6	-10.7	-0.8	/	/
COc1ccc(NS(=O)(=O)c2ccc3ccccc3c2)c2ncccc12	/	4.0	-12.1	28.9*	12.6	-1.0	30.1*	17.4*
CC(Sc1ccc(S(=O)(=O)N2CCOCC2)cc1[N+](=O)[O-])C(=O)O (stereo unspecified)	-0.6	5.7	9.6	36.6*	-12.0	-1.0	-1.7	-5.0
Cc1cc(-c2ccco2)c(C#N)c2nc3ccccc3n12	12.0	0.2	-2.1	22.4*	4.6	3.0	17.8	14.8*
COC(=O)c1cccc(CN2C(=O)C(C)Sc3cc(Cl)ccc32)c1 (stereo unspecified)	/	5.5	/	6.0	/	/	/	/
SMILES	TLR4-MyD88 BLA	m5-HT2A agonist	Rtt109 Vps75	NOD2-RIPK2 inh	TLR9-MyD88 inh	LANA-H2B inh	NOD2 RIPK2 conf	NOD2 BLA counter
Cc1cccc(C)c1N1CCN(C(c2cc3ccccc3o2)c2nnnn2C(C)(C)C)CC1 (stereo unspecified)	/	8.3	/	21.4*	/	/	-4.2	-5.3
CC1CC(C)CN(CCOc2ccc(Cl)cc2Cl)C1 (stereo unspecified)	-0.5	-7.9	1.6	5.9	-7.1	-1.2	/	/
O=C1/C(=C/c2ccccc2)CN(C(=O)CCN2CCOCC2)C/C1=C\c1ccccc1	/	2.2	15.6	27.5*	7.3	/	30.6*	2.0
Cn1cc([C@@H]2C[C@H]3CN(Cc4cccc(Cl)c4)C(=O)[C@]34CCCN24)c(-c2ccccc2)n1	7.8	-0.3	-3.6	0.1	5.1	-1.7	/	/
CCN(CC)S(=O)(=O)c1cc(NC(=O)Cn2ncc(Cl)c(Cl)c2=O)ccc1C	/	3.1	30.8	21.8*	19.3	7.5	34.8*	8.6
COCCCN1C(=O)C(CC(=O)NCCN2CCOCC2)CC(C(=O)N2CCOCC2)=C1C (stereo unspecified)	/	-1.5	/	-3.2	/	/	/	/
Cc1ccccc1CN(C)CCS(=O)(=O)c1cc(Cl)ccc1Cl	/	-5.8	-1.7	27.9*	-8.2	0.2	-2.2	-3.8
CC(=O)ON=C1C=CC(=C(C#N)c2ccccc2)C=C1	/	-5.0	/	25.7*	/	/	34.6*	8.4
Cn1nc(CC#N)c2c(=N)n(N)cnc21	/	1.9	-5.0	0.1	-5.4	/	/	/
CC(=O)Oc1c(-c2ccco2)oc2ccccc2c1=O	7.6	-5.6	0.6	27.5*	20.0	-4.1	31.4*	30.2*
CC(C)C[C@H](NC(=O)C1CCN(S(=O)(=O)c2ccccc2)CC1)C(=O)NCc1ccncc1	/	-1.4	-3.8	10.0	7.5	-1.5	/	/
Cc1cc(C(F)(F)F)c2c(N)c(C(=O)NCc3ccc(Cl)cc3)sc2n1	/	9.5	/	23.5*	/	/	23.1*	21.3*
COc1ccc(NC(=O)C(c2ccc(OC)cc2)n2c(=O)c(-c3cc4ccccc4[nH]3)nc3ccccc32)cc1 (stereo unspecified)	/	6.7	/	44.0*	/	/	40.3*	66.1*
COc1ccc(NC2=CC(=O)CC(C)(C)C2)cc1OC	11.3	0.8	-0.9	22.7*	-4.9	-2.1	-11.2	-2.9
